# Results published in ChEMBL document CHEMBL4513216, “Probing the Open Global Health Chemical Diversity Library for Multistage-Active Starting Points for Next-Generation Antimalarials” (ACS Infect Dis, 2020).
# About 2,700 (4%) of roughly 68,000 compounds showed an effect of 50% or more. Many of the other results were omitted from the sample, so strong results are more common in it than they were.
# Tested on: Plasmodium berghei
# Assay: Screen against P. berghei liver stage (PbLuc), transformed with Luciferase, at 2uM
# Format: functional, HepG2
# Details: tested at 2 uM
row,Compound,INHIBITION [%]
1,Cc1nc(C)n(CC2CCCN2CC(=O)Nc2cc(C)on2)n1 (stereo unspecified),-1.02
2,CC(c1ccc(F)cc1)N1CCN(Cc2nccn2C)CC1 (stereo unspecified),5.09
3,COc1ccc(C[C@H]2CN(C(=O)c3cnoc3)CC[C@@H]2OC)cc1,-36.05
4,O=C(O)CN1CCC2(CCc3ccccc32)CC1,-2.19
5,CN1C(=O)CCCC12CCCN(Cc1nccs1)C2 (stereo unspecified),20.2
6,COCCCN1CCC(C(=O)c2cc(F)ccc2F)CC1,-6.4
7,CC(Cn1cc(Br)cn1)C(=O)Nc1ccc(C(N)=O)cc1 (stereo unspecified),-34.79
8,CCn1c(CN(C)C(=O)c2ccc(OC)nc2)nc2ccccc21,-33.03
9,Cc1cc(C)c(CNC(=O)N2CCN(c3cnccn3)CC2)c(=O)[nH]1,63.95
10,Cc1ccc(CN2CCCn3nnc(COCCN(C)C)c3C2)s1,23.14
11,Cc1noc(C)c1C(=O)NCCN1CCOCC1,63.46
12,CCO[C@@H]1CO[C@@]2(CCCN(S(=O)(=O)c3cccnc3)C2)C1,27.16
13,CN(C)C(=O)CCCS(=O)(=O)Cc1cc(Cl)c2c(c1)OCO2,27.5
14,Cc1ccc(CN2CCC3(CC2)CC(c2cccnc2)CO3)s1 (stereo unspecified),23.79
15,CN1CCC(Cc2noc(CCc3nc4ccccc4nc3O)n2)CC1,-14
16,CCc1noc(C(C)N(C)CC(=O)Nc2cccc(C)c2C)n1 (stereo unspecified),1.73
17,CN(C)C(=O)N1Cc2nnn(C)c2C(COCc2cccnc2)C1 (stereo unspecified),-16.25
18,Cc1cc(N2CCN(C(=O)c3cnn(C(C)C)c3)CC2)cc(C)n1,44.95
19,Cc1nc(C)n(C2CCCN(C(=O)c3ccc4c(c3)COC4)C2)n1 (stereo unspecified),2.08
20,COCC1Cn2nnc(-c3cnn(C)c3)c2CN1Cc1ccsc1 (stereo unspecified),33.14
21,Cc1cc(C)cc(C(=O)N2CCCN(CC(N)=O)CC2)c1,16.13
22,COc1ccccc1N1CCN(C(=O)COc2c(C)occc2=O)CC1,-24.81
23,CCn1c(C)nnc1CN(C)C1CCN(Cc2c(C)noc2C)C1 (stereo unspecified),4.72
24,Cc1csc2c(=O)n3c(nc12)CCN(C(=O)c1ccccn1)CC3,-25.54
25,CCNC(=O)CNS(=O)(=O)c1cc(Br)ccc1F,42.32
26,COc1ccccc1C(C)(C)NC(=O)Nc1ccc(F)c(C(N)=O)c1,20.21

row,Compound,INHIBITION [%]
1,COc1ccc(CN2CCN(C3CCc4ccccc4C3)CC2)cc1O (stereo unspecified),59.48
2,COc1ccc(C(=O)NS(=O)(=O)c2cncc(Br)c2)cc1OC,-10.6
3,Cc1nc2cc(O)nn2c(C)c1CCC(=O)N(C)CCC(C)C,65.38
4,CC(C)(C)n1ncc2c(=O)[nH]c(N3CCN(CCO)CC3)nc21,40.47
5,CN(CCn1nc2ccccn2c1=O)CC(=O)NC1CC1,16.6
6,CCC(=O)Nc1ccc(F)c(S(=O)(=O)NC(C)(C)C)c1,57.75
7,COc1ccc2c(c1)C1(CCN(Cc3cccnc3)CC1)N(C)CC2,64.92
8,CC(C)COC(C)C(=O)N1CCCCCC1 (stereo unspecified),7.46
9,CCn1c(C)nnc1SCCNC(=O)c1cnc(N(C)C)nc1C,-41.73
10,CC(C)C(c1cccnc1)N(C)C(=O)Cc1ccc(O)cc1 (stereo unspecified),39.44
11,O=C(Nc1ccc2c(c1)OCO2)N1CCN(CCn2ccnc2)CC1,58.59
12,Cc1cnc(NC(=O)c2ccc(C3CCCN3CC(C)C)s2)s1 (stereo unspecified),24.36
13,CC(Cn1cccn1)NCCCc1nc(-c2cccs2)no1 (stereo unspecified),21.39
14,Cc1ccc(NC(=O)NCCCn2nc3ccccn3c2=O)cc1,-17.83
15,COc1cccc(OCC(=O)NS(=O)(=O)c2cccnc2)c1,11.09
16,Cc1nn(-c2ccccc2)c2c1c(C(F)F)cc(=O)n2CC(=O)O,13.39
17,CC(c1ccncc1)N(C)S(C)(=O)=O (stereo unspecified),-22.2
18,CC(C)CC(=O)N1CC(=O)N(Cc2ccco2)CC(O)C1 (stereo unspecified),-6.69
19,CC(C)n1cc(-n2cc3nc(N4CCOCC4)[nH]cc-3c2=O)cn1,53.22
20,COCCN(Cc1ccc(C)o1)C(=O)Nc1nnc2ccccn12,33.9
21,Cc1cnn(C2CN(CC(=O)NCCc3ccsc3)C2)c1,-21.39
22,O=C1CCCc2cc(-c3csc(CCN4CCOC4=O)n3)ccc2N1,33.01
23,CC(C)c1cc(C(=O)NCC(O)C2CCOCC2)nn1C(C)(C)C (stereo unspecified),-31.6
24,Cn1c(C2CC2)nc2c1CCN(CCOc1ccc(C#N)cc1)C2,55.52
25,COc1ccccc1N1CCN(C(=O)c2ccnc(N(C)C)c2)CC1,56.78
